In ChEMBL document CHEMBL1201862, “PubChem BioAssay data set” (2004):
Among all 57,000 sequences or so, about 3,500 (6.1%) were called active. Cut-off read from the data, not from the text of the source: active = GI50 up to about 1.1 µM and inactive = higher. Only a selection was taken, and actives are over-represented in it overall. Measured potencies and affinities stand elsewhere.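 Growth conditions: 96-well plates. Treatment: test compound, 48 hours, 5 concentrations. Analysis: linear interpolation between bracketing concentrations; unreached endpoints set to highest concentration. The concentration for 50% growth inhibition is given as GI50.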

System: 786-0
Test: NCI tumour cell line growth inhibition, 48 h

How did the GI50 turn out when “[Bis(aminomethyl)tetramethylenesilane]dichloropaltinum(II), CHEMBL2146205” was run?
The GI50 was 5780 nM.

With “[Bis(aminomethyl)diethylsilane]tetrachloroplatinum(IV), CHEMBL2146203” as the substance, how does the GI50 read?
The GI50 was 2180 nM.

Which GI50 does the source give for “[Bis(aminomethyl)tetramethylenesilane]tetrachloropaltinum(IV), CHEMBL2146189” here?
Its GI50 is 3100 nM.

How did the GI50 turn out when CISPLATIN, CHEMBL11359 was run?
The GI50 was 1100 nM.

How did the GI50 turn out when “[Bis(aminomethyl)ethylmethylsilane]tetrachloroplatinum(IV), CHEMBL2146192” was run?
The GI50 was 1340 nM.

How did the GI50 turn out when “[Bis(aminomethyl)dimethylsilane]dichloroplatinum (II), CHEMBL2146201” was run?
The GI50 was 6140 nM.

Which GI50 does the source give for “[Bis(aminomethyl)pentamethylenesilane]dichloropaltinum(II), CHEMBL2146202” here?
Its GI50 is 916 nM.

How did the GI50 turn out when “[Bis(aminomethyl)pentamethylenesilane]tetrachloropaltinum(IV), CHEMBL2146204” was run?
Its GI50 is 1220 nM.

“[Bis(aminomethyl)dimethylsilane]tetrachloroplatinum(IV), CHEMBL2146190” was tested. Which GI50 did it give?
Its GI50 is 2120 nM.

With “mu-(1,7-nanodiamine-N,N')bis-(cis-aminedichloroplatimum (II)), CHEMBL2146215” as the substance, how does the GI50 read?
The GI50 was 8730 nM.

How did the GI50 turn out when “cis-Bis[[(trimethylsilyl)methyl]amino]tetrachloroplatinum(IV), CHEMBL2146191” was run?
The GI50 was 5710 nM.
